Measured values: PubChem BioAssay (NCATS)
Values joined by “and” are separate entries in the source; they are usually repeats but may differ in a detail not shown here. Equal entries are not always repeated. Records with an inconclusive call do not appear. Active and inactive are the calls of the source. Calls follow the shape of the dose curve; as a rule, active = well fitted cell-killing curve with a large enough effect; inconclusive = small, poorly fitted or top-dose-only effect; inactive = flat fitted curve, though single readings scatter.

Legend:
[1] = Cell Viability - LYMP2-025 (AID 976)
Outline: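 Seed 2500 LYMP2-025 cells/well; 5 hr at 37 C; add compound; 24 hr at 37 C; add CellTiter-Glo; 30 min RT; read luminescence. AC50 from Hill-modelled concentration-response.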

[2] = Cell Viability - LYMP2-002 (AID 977);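 also: compound exposure lasted 24 h at 37 °C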
Outline: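 Cytotoxicity is scored as concentration-dependent loss of cellular ATP in a human lymphoblastoid line after 24 hr compound treatment at 37 C. AC50 is obtained by modelling concentration-response data with the Hill equation.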

[3] = Cell Viability - LYMP2-006 (AID 978); also: nearly all actives have a fitted effect of over 60% in size
Outline: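 Human lymphoblastoid cells (LYMP2-006), 2500/well in complete medium, were treated with compound for 24 hr at 37 C. Cellular ATP was read by CellTiter-Glo luminescence after 30 min, and AC50 values came from Hill-equation fits of concentration-response data.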

[4] = Cell Viability - LYMP2-007 (AID 979);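 also: cells exposed to compound for 24 h before reading; nearly all actives have a fitted effect of over 60% in size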
Outline: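 Luminescent ATP signal (CellTiter-Glo) serves as the viability read-out after 24 hr compound treatment of lymphoblastoid cells in complete medium at 37 C. Concentration-response data were fitted to the Hill equation to give AC50 values.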

[5] = Cell Viability - LYMP2-008 (AID 980); also: nearly all actives have a fitted effect of over 60% in size
Outline: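 qHTS, human lymphoblastoid line, 2500 cells/well; 5 hr preincubation, 24 hr compound, 37 C. CellTiter-Glo ATP luminescence. AC50 via Hill equation. Tetraoctylammonium bromide positive control.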

[6] = Cell Viability - LYMP2-010 (AID 981); also: nearly all actives have a fitted effect of over 55% in size
Outline: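 Luminescent ATP signal (CellTiter-Glo) served as the viability read-out. Cells of the human lymphoblastoid line were treated with compound over a concentration range for 24 hours at 37 C, and AC50 values came from Hill-equation modeling.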

[7] = Cell Viability - LYMP2-012 (AID 982);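 also: cellular ATP by luciferase luminescence where a drop means cytotoxicity; cells exposed to compound for one day before reading; nearly all actives have a fitted effect of over 55% in size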
[8] = Cell Viability - LYMP2-014 (AID 983); also: nearly all actives have a fitted effect of over 50% in size
Outline: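 Luminescent ATP signal (CellTiter-Glo, 30 min at room temperature) serves as the viability read-out after 24 hr compound exposure at 37 C. Cells were seeded at 2500 per well and settled 5 hr beforehand.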

[9] = Cell Viability - LYMP2-016 (AID 984); also: nearly all actives have a fitted effect of over 55% in size
Outline: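 Human lymphoblastoid LYMP2-016 cells, 2500 per well, treated with compounds for 24 h at 37 C. Viability read as intracellular ATP by CellTiter-Glo luminescence after 30 min at room temperature; AC50 from Hill fits of concentration-response.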

[10] = Cell Viability - LYMP2-018 (AID 985); also: nearly all actives have a fitted effect of over 50% in size
Outline: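 Luminescent ATP signal (CellTiter-Glo, read after 30 min at room temperature) reports viable cells after 24 hr compound treatment at 37 C. Concentration-response data were fitted to the standard Hill equation for AC50.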

Measured: Potency
Potency is read from the fitted curve at half-maximal effect.

COP(=O)(OC)OC=C(Cl)Cl
inactive: all assays above

C[C@@H]1C[C@@H]([C@H](O)CC2CC(=O)NC(=O)C2)C(=O)[C@@H](C)C1
active: [3] 2.51 µM | [6] 1 µM | [7] 631 nM and 794 nM | [10] 1 µM

COC(=O)C1=C(C)NC(C)=C(C(=O)OC)C1c1ccccc1[N+](=O)[O-]
active: [4] 39.8 µM | [6] 39.8 µM

CC[n+]1c(-c2ccccc2)c2cc(N)ccc2c2ccc(N)cc21
active: [1] 15.8 µM | [2] 15.8 µM | [3] 10 µM | [4] 12.6 µM | [5] 10 µM | [6] 12.6 µM | [7] 7.94 µM | [8] 10 µM | [9] 15.8 µM | [10] 10 µM

Oc1ccc(Cl)cc1Sc1cc(Cl)ccc1O
active: [4] 39.8 µM | [6] 39.8 µM | [7] 31.6 µM | [10] 39.8 µM

O=C(CCl)c1ccc(Cl)cc1Cl
active: [1] 7.94 µM | [2] 7.94 µM | [3] 7.94 µM | [4] 5.01 µM | [5] 7.94 µM | [6] 2.51 µM | [7] 3.16 µM | [8] 5.01 µM | [9] 5.01 µM | [10] 3.16 µM

CCCCCCCCCCCC[N+](C)(C)CCOc1ccccc1
active: [1] 50.1 µM | [2] 50.1 µM | [3] 20 µM | [4] 25.1 µM | [5] 25.1 µM | [6] 39.8 µM | [7] 39.8 µM | [8] 39.8 µM | [9] 31.6 µM | [10] 39.8 µM

Oc1c(Br)cc(Br)cc1Br
inactive: all assays above

CN(C)C(=S)SSC(=S)N(C)C
active: [1] 0.251 µM | [2] 0.316 µM | [3] 0.251 µM | [4] 0.316 µM | [5] 0.251 µM | [6] 0.251 µM | [7] 0.199 µM | [8] 0.199 µM | [9] 0.316 µM | [10] 0.199 µM

CNC(=O)Oc1cccc2ccccc12
inactive: all assays above
